Data as given in ChEMBL document CHEMBL1201862, “PubChem BioAssay data set” (2004).
In all, about 350,000 compounds went through this assay and about 700 (0.2%) were called active. The rule behind the calls is not given here. The sample as a whole holds a higher share of actives than the screen did.

These compounds were tested against RecQ-like DNA helicase BLM (Homo sapiens) (UniProt P54132) (assay: qHTS Assay for Inhibitors of Bloom's syndrome helicase (BLM).).
Chain of RecQ-like DNA helicase BLM (Homo sapiens) (P54132 whole entry): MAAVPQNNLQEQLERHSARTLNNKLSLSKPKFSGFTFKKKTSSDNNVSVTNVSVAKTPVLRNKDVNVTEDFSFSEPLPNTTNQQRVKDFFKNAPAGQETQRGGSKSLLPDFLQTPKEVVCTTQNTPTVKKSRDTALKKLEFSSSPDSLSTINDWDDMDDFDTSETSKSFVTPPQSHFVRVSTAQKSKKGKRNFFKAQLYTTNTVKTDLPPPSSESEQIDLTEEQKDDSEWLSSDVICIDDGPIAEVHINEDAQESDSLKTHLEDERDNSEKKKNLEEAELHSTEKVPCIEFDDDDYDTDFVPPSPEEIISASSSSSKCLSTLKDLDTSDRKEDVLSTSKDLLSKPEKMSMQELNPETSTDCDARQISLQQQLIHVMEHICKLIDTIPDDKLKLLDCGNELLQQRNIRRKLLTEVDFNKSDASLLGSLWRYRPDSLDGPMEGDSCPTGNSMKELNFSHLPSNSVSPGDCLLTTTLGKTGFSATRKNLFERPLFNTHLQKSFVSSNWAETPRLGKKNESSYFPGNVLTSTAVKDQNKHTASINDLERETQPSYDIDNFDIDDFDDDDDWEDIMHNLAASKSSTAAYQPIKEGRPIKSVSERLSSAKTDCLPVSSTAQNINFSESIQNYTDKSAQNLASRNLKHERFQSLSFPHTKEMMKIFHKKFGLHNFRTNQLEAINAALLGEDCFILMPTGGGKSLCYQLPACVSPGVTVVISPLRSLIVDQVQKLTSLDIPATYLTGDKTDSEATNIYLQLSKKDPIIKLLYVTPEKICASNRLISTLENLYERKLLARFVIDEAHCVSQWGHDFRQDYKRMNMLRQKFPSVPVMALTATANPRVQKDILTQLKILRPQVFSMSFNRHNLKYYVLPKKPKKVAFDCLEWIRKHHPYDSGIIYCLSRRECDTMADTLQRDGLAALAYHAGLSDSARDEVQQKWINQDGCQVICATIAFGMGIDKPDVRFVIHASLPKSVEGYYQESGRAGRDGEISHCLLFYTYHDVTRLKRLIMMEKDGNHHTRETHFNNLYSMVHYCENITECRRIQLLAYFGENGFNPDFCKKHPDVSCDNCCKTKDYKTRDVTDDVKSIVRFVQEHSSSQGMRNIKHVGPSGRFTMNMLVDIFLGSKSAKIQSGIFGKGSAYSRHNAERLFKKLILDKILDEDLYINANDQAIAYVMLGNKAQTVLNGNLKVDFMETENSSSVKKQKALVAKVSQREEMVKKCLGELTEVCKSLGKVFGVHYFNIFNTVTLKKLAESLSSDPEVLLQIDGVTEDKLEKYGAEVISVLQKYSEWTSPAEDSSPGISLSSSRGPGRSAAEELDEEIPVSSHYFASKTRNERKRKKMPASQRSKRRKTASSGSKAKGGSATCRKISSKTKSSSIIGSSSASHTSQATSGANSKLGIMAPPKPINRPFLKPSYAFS
Type: functional
With `Nc1nc(N)c2nc(CNc3ccc(C(=O)N[C@@H](CCC(=O)O)C(=O)O)cc3)cnc2n1` the Potency was 20 µM (active).
